The supplement of paper PMC12494721
Structures can show the parent of a compound that is named as a salt.

Assays:
Settings in all cases: incubation time: 27 h, anaerobic, 37 °C;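 for the amine columns active = adjusted P below 0.05 in both replicates with a change the same way and a mean fold change under 0.8 or over 1.25; inactive = the rest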
[1] = test system: Clostridium sporogenes DSM 1664; assay: growth (OD595) fold change vs plate DMSO controls (fold change (ratio)); higher = more growth
How it was run: (§1)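 Absorbance at 595 nm was read after shaking the anaerobic mGAM cultures, which had grown in 96-well plates for 27 h at 37 °C. After blank subtraction and background correction against 20 µM compound solutions in water, a calibration factor of 5 gave OD values. Growth is the fold change against the median of the plate's DMSO controls. Values are the mean of 2 biological replicates, with fold changes above 1.5 set to NA.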

[2] = test system: Escherichia coli IAI1; assay: as above
How it was run: as §1

[3] = test system: Klebsiella aerogenes DSM 30053; assay: as above
How it was run: as §1

[4] = test system: Ruminococcus gnavus DSM 108212; assay: as above
How it was run: as §1

[5] = test system: Klebsiella aerogenes DSM 30053; assay: fold change of Histamine concentration vs plate DMSO controls (fold change (ratio)); higher = more amine produced, active = hit call of the paper (significant change in both replicates, either direction)
How it was run: (§2)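 Amine values are fold changes relative to DMSO-only wells on the same plate. They derive from 27 h, 37 °C anaerobic mGAM cultures of four gut bacterial strains in 80 µL wells, dosed at 20 µM final, or 50 µM final for sweeteners. Extraction of the whole culture, LC–triple-quadrupole MS in dynamic MRM mode, external calibration curves and within-batch drift correction were used, with 2 biological replicates averaged.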

[6] = test system: Clostridium sporogenes DSM 1664; assay: fold change of Tryptamine concentration vs plate DMSO controls (fold change (ratio)); higher = more amine produced, active = hit call of the paper (significant change in both replicates, either direction)
How it was run: as §2

[7] = test system: Ruminococcus gnavus DSM 108212; assay: as above
How it was run: as §2

[8] = test system: Escherichia coli IAI1; assay: fold change of Putrescine concentration vs plate DMSO controls (fold change (ratio)); higher = more amine produced, active = hit call of the paper (significant change in both replicates, either direction)
How it was run: as §2

[9] = test system: Klebsiella aerogenes DSM 30053; assay: as above
How it was run: as §2

[10] = test system: Escherichia coli IAI1; assay: fold change of Cadaverine concentration vs plate DMSO controls (fold change (ratio)); higher = more amine produced, active = hit call of the paper (significant change in both replicates, either direction)
How it was run: as §2

[11] = test system: Klebsiella aerogenes DSM 30053; assay: as above
How it was run: as §2

[12] = test system: Ruminococcus gnavus DSM 108212; assay: fold change of 2-Phenylethylamine concentration vs plate DMSO controls (fold change (ratio)); higher = more amine produced, active = hit call of the paper (significant change in both replicates, either direction)
How it was run: as §2

Compound | growth [1] | growth [2] | growth [3] | growth [4] | fold change of Histamine concentration [5] | fold change of Tryptamine concentration [6] | fold change of Tryptamine concentration [7] | fold change of Putrescine concentration [8] | fold change of Putrescine concentration [9] | fold change of Cadaverine concentration [10] | fold change of Cadaverine concentration [11] | fold change of 2-Phenylethylamine concentration [12]
CNCCCC12CCC(c3ccccc31)c1ccccc12 [Maprotiline hydrochloride] (20 µM) | 1.03 | 1.01 | 0.999 | 1.09 | 0.982 (inactive) | 0.973 (inactive) | 0.913 (inactive) | 1.02 (inactive) | 1.01 (inactive) | 1.03 (inactive) | 1.01 (inactive) | 0.884 (inactive)
CC1(C)O[C@@H]2[C@@H](CO[C@@]3(COS(N)(=O)=O)OC(C)(C)O[C@@H]23)O1 [Topiramate] (20 µM) | 0.915 | 0.972 | 0.997 | 1.06 | 1 (inactive) | 0.998 (inactive) | 0.947 (inactive) | 1.01 (inactive) | 0.98 (inactive) | 1.01 (inactive) | 0.989 (inactive) | 0.951 (inactive)
CC(=O)OCC(=O)[C@@]1(O)CC[C@H]2[C@@H]3CCC4=CC(=O)C=C[C@]4(C)[C@@]3(Cl)[C@@H](Cl)C[C@@]21C [Dichlorisone acetate] (20 µM) | 1.03 | 1.01 | 1 | 0.886 | 0.984 (inactive) | 1.01 (inactive) | 1.01 (inactive) | 1.05 (inactive) | 1.01 (inactive) | 1.04 (inactive) | 1 (inactive) | 0.997 (inactive)
N#C/C(=C1/SCC(c2ccccc2Cl)S1)n1ccnc1 (configuration not stated) [Lanoconazole] (20 µM) | 0.991 | 0.983 | 1 | 1.1 | 0.945 (inactive) | 0.98 (inactive) | 0.982 (inactive) | 1.04 (inactive) | 1.01 (inactive) | 1.01 (inactive) | 1 (inactive) | 0.949 (inactive)
CC(C)c1ccc2oc3nc(N)c(C(=O)O)cc3c(=O)c2c1 [Amlexanox] (20 µM) | 0.911 | 1.2 | 1.05 | 0.857 | 0.877 (inactive) | 1.07 (inactive) | 1.03 (inactive) | 1.1 (inactive) | 0.984 (inactive) | 0.957 (inactive) | 1.03 (inactive) | 1.02 (inactive)
COc1c(-c2ccc3cc(NS(C)(=O)=O)ccc3c2)cc(-n2ccc(=O)[nH]c2=O)cc1C(C)(C)C [Dasabuvir] (20 µM) | 1.04 | 0.964 | 1.01 | 0.849 | 0.969 (inactive) | 0.847 (inactive) | 0.747 (active) | 1.01 (inactive) | 0.999 (inactive) | 0.989 (inactive) | 0.99 (inactive) | 0.754 (inactive)
C=CC(N)CCC(=O)O (configuration not stated) [Vigabatrin hydrochloride] (20 µM) | 1.11 | 1.06 | 1.17 | 0.977 | 0.856 (inactive) | 0.993 (inactive) | 1.02 (inactive) | 1.02 (inactive) | 1.01 (inactive) | 0.978 (inactive) | 1.03 (inactive) | 1 (inactive)
Clc1ccc2nsnc2c1NC1=NCCN1 [Tizanidine hydrochloride] (20 µM) | 0.00885 | 1.01 | 1.15 | 0.103 | 0.919 (inactive) | 0.0144 (active) | 0.0877 (active) | 0.984 (inactive) | 0.995 (inactive) | 0.983 (inactive) | 1.02 (inactive) | 0.0862 (active)
OC(CCN1CCCC1)(c1ccccc1)C1CCCCC1 (configuration not stated) [Procyclidine hydrochloride] (20 µM) | 0.903 | 1.05 | 1.02 | 0.966 | 0.947 (inactive) | 0.959 (inactive) | 0.894 (inactive) | 1.13 (inactive) | 1.08 (inactive) | 0.831 (inactive) | 1.04 (inactive) | 0.912 (inactive)
O=C1[C@H]2CCCC[C@H]2C(=O)N1CCCCN1CCN(c2nsc3ccccc23)CC1 [Perospirone hydrochloride] (20 µM) | 1.12 | 0.968 | 1.01 | 1.32 | 0.986 (inactive) | 1.02 (inactive) | 0.767 (inactive) | 0.989 (inactive) | 1.01 (inactive) | 1.03 (inactive) | 1.02 (inactive) | 0.819 (inactive)
CCCCCCNC(=O)n1cc(F)c(=O)[nH]c1=O [Carmofur] (20 µM) | 0.985 | 0.886 | 0.963 | 0.862 | 0.726 (active) | 0.872 (inactive) | 0.983 (inactive) | 0.508 (active) | 0.936 (inactive) | 0.91 (inactive) | 0.974 (inactive) | 1.01 (inactive)
